{
  "source": "PubChem BioAssay (Tox21)",
  "note": "Records with an inconclusive call do not appear. Active and inactive are the calls of the source. The call rests on the fitted dose curve; in most records, active means well fitted activation curve with a large enough effect in the repeat runs; inconclusive means weak or mixed curves; inactive means flat fitted curve, though single readings scatter. On the % scale 0 is the no-effect control and ±100 the full control effect.",
  "data": [
    {"test": "A CellTox Green Cytotoxicity Assay to monitor cytotoxicity in HEK293 cells - 32 hour (AID 1224881); further: nearly all actives have a fitted effect of over 40% in size", "details": "CellTox Green fluorescence; series mostly up to 76.8 µM; cytotoxicity increase: at the top concentration", "from_the_text": "National Center for Advancing Translational Sciences [NCATS]\nNIH Chemical Genomics Center [NCGC]\nU.S. Environmental Protection Agency [EPA]\nNational Institutes of Environmental Health Sciences [NIEHS]\nNational Toxicology Program [NTP]\nCell-based models are critical for drug discovery. Determining the natural cytotoxic effects resulting from test compounds is an essential research activity. A CellTox Green Cytotoxicity Assay to monitor cytotoxicity in real time of continues cell culture during 40 hours of the compound treatment was used to screen Tox21 10K library compounds in Hek293 cells. CellTox Green Cytotoxicity Assay is a nonlytic, homogeneous, biofluorescent method to measure cytotoxicity in cell culture after experimental manipulation. The assay system uses a proprietary asymmetric cyanine dye that is excluded from viable cells but preferentially stains the dead cell's DNA. […] Viable cells produce no appreciable increases in fluorescence. Therefore, the fluorescence signal produced by the binding interaction with dead cell DNA is proportional to cytotoxicity.\nThe mixture of Hek293 cell suspension and reagents were dispensed at 600cells/6 ul/well in 1536-well tissue culture treated black solid bottom plates using a Multidrop dispenser. After the assay plates were incubated at a 37 C/5% CO2 incubator for 5 hours, 23 nL of compounds dissolved in DMSO, positive and negative controls was transferred to the assay plate by a pintool work station. The plates were incubated at 37 C for 40 hours. The fluorescence intensity were measured at 0h, 8h, 16h, 24h, 32h and 40h time points using ViewLux plate reader during compound treatment.", "values": [
      {"smiles": "OCCOc1cccc(OCCO)c1", "cytotoxicity increase": "-12.1% (inactive)"},
      {"smiles": "O=Cc1ccc(Cl)c([N+](=O)[O-])c1", "cytotoxicity increase": "8.36% (inactive)"},
      {"smiles": "CC(C)Cc1nccs1", "cytotoxicity increase": "-8.61% (inactive)"},
      {"smiles": "CC(=O)Nc1ccn(C2COC(COC(=O)c3ccccc3)O2)c(=O)n1", "note": "(stereo not given)", "cytotoxicity increase": "-8.8% [at 35.3 µM] (inactive)"},
      {"smiles": "CCOc1ccc(NC(C)=O)cc1N", "cytotoxicity increase": "0.974% (inactive)"},
      {"smiles": "O=C(C1CCCCC1)N1CC(=O)N2CCCc3ccccc3C2C1", "note": "(stereo not given)", "cytotoxicity increase": "-2.05% [at 35.3 µM] (inactive)"},
      {"smiles": "OCCc1ccncc1", "cytotoxicity increase": "-0.167% (inactive)"},
      {"smiles": "O=C(O)c1ccccc1[N+](=O)[O-]", "cytotoxicity increase": "3.76% (inactive)"},
      {"smiles": "CCC(C(=O)O)c1ccc(N2Cc3ccccc3C2=O)cc1", "note": "(stereo not given)", "cytotoxicity increase": "1.06% [at 35.3 µM] (inactive)"},
      {"smiles": "COC(=O)/C=C/C(C)=C\\C=C\\C(C)=C\\C=C\\C=C(C)\\C=C\\C=C(C)\\C=C\\C(=O)O", "cytotoxicity increase": "-0.018% (inactive)"},
      {"smiles": "OCCCO", "cytotoxicity increase": "-7.29% (inactive)"},
      {"smiles": "O=C(O)c1ccc(O)c(O)c1", "cytotoxicity increase": "-9.08% (inactive)"},
      {"smiles": "CC(C)CCCCCOC(=O)CS", "cytotoxicity increase": "-11.3% (inactive)"},
      {"smiles": "CC(C)(Cc1c[nH]c2ccccc12)NCC(O)COc1ccccc1C#N", "note": "(stereo not given)", "cytotoxicity increase": "-4.8% [at 35.3 µM] (inactive)"},
      {"smiles": "CCc1c(C)[nH]c2c1C(=O)C(CN1CCOCC1)CC2", "note": "(stereo not given)", "cytotoxicity increase": "-19% [at 35.3 µM] (inactive)"},
      {"smiles": "CCCc1nc(C)c2c(=O)[nH]c(-c3cc(S(=O)(=O)N4CCN(CC)CC4)ccc3OCC)nn12", "cytotoxicity increase": "-29.3% [at 35.3 µM] (inactive)"},
      {"smiles": "O=C(O)c1cc(C(=O)O)c(C(=O)O)cc1C(=O)O", "cytotoxicity increase": "-10.4% (inactive)"},
      {"smiles": "CC(C)=CCCC(C)C=O", "note": "(stereo not given)", "cytotoxicity increase": "4.05% (inactive)"},
      {"smiles": "Clc1cccc(C(c2ccc3nc[nH]c3c2)n2ccnc2)c1", "note": "(stereo not given)", "cytotoxicity increase": "4.62% [at 35.3 µM] (inactive)"},
      {"smiles": "CC(COc1ccccc1)NC(C)C(O)c1ccc(O)cc1", "note": "(stereo not given)", "cytotoxicity increase": "-4.92% [at 35.3 µM] (inactive)"},
      {"smiles": "Cc1c(Nc2ncccc2C(=O)O)cccc1C(F)(F)F", "cytotoxicity increase": "-19.2% [at 35.3 µM] (inactive)"},
      {"smiles": "CCCCCCCCCCCCCCCCC(=O)O", "cytotoxicity increase": "-9.05% [at 35.3 µM] (inactive)"},
      {"smiles": "CC/C=C/CCO", "cytotoxicity increase": "-5.68% (inactive)"},
      {"smiles": "O=C(Nc1ccc2c(c1)Cc1ccccc1-2)C(F)(F)F", "cytotoxicity increase": "-5.67% (inactive)"},
      {"smiles": "CCC[Si](OC)(OC)OC", "cytotoxicity increase": "-0.495% (inactive)"},
      {"smiles": "CCN(CCCCOC(=O)c1ccc(OC)c(OC)c1)C(C)Cc1ccc(OC)cc1", "note": "(stereo not given)", "cytotoxicity increase": "3.13% [at 35.3 µM] (inactive)"},
      {"smiles": "CC(C(=O)O)c1ccc(/C=C2\\CCCCC2=O)cc1", "note": "(stereo not given)", "cytotoxicity increase": "-0.38% [at 35.3 µM] (inactive)"},
      {"smiles": "O=C(O)c1cccnc1Nc1cccc(C(F)(F)F)c1", "cytotoxicity increase": "-14.3% [at 35.3 µM] (inactive)"},
      {"smiles": "CC1(C)CC(=O)CC(C)(C)N1", "cytotoxicity increase": "-15.3% (inactive)"},
      {"smiles": "C=CC(C)CCC=C(C)C", "note": "(stereo not given)", "cytotoxicity increase": "7.02% (inactive)"},
      {"smiles": "CCOc1cc(OCC)c(C(C)=O)cc1OCC", "cytotoxicity increase": "1.02% (inactive)"},
      {"smiles": "COC(=O)C(C)(C)C", "cytotoxicity increase": "-0.515% (inactive)"},
      {"smiles": "c1ccc(CN(Cc2ccccc2)Cc2ccccc2)cc1", "cytotoxicity increase": "-2.38% (inactive)"},
      {"smiles": "CCCCOC(=O)CC#N", "cytotoxicity increase": "-9.55% (inactive)"},
      {"smiles": "CC1(C)[C@@H]2CC[C@]3(C2)[C@@H]1C(=O)CCC3(C)C", "cytotoxicity increase": "22.8% (inactive)"},
      {"smiles": "CC(C)(C)NCC(O)COc1ccc(NC(=O)NC2CCCCC2)cc1", "note": "(stereo not given)", "cytotoxicity increase": "-4.98% [at 35.3 µM] (inactive)"},
      {"smiles": "CCCCCCCCC(=O)OCC(C)OC(=O)CCCCCCCC", "note": "(stereo not given)", "cytotoxicity increase": "1.55% (inactive)"},
      {"smiles": "CCCCCCCCS", "cytotoxicity increase": "-0.126% (inactive)"},
      {"smiles": "CO[C@@H]1[C@@H](O[C@@H]2O[C@H](C)[C@@H](O[C@H]3C[C@@](C)(O)[C@@H](O)[C@H](C)O3)[C@H](N(C)C)[C@H]2O)[C@@H](CC=O)C[C@@H](C)[C@@H](O[C@@H]2CC[C@H](N(C)C)[C@@H](C)O2)/C=C/C=C/C[C@@H](C)OC(=O)C[C@H]1OC(C)=O", "cytotoxicity increase": "-1.07% [at 35.3 µM] (inactive)"},
      {"smiles": "CC(CCl)OC(C)CCl", "note": "(stereo not given)", "cytotoxicity increase": "-9.62% (inactive)"}
    ]}
  ]
}
